Experimental data taken from PubChem BioAssay (EPA / NIEHS).
Activity calls are given as the source filed them. Rule for the calls: active = hit-call score of the fitted dose curve at least 0.9, where 1 is the maximum; inactive = score below 0.9.

Assay: ATG_M_61_CIS: Attagene CIS-FACTORIAL HepG2 Assay for M61 Transcription Factor (Internal Marker) (AID 2282937)
Conditions: HepG2 Attagene CIS-FACTORIAL M61 internal marker reporter; actives raise or lower the signal
Summary of the method: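 Endogenous transcription factor activity in HepG2 is read through transiently transfected cis-element reporter units. After 24 h dosing, RNA undergoes reverse transcription, PCR and primer extension with 6-FAM before capillary electrophoresis; DMSO-referenced bidirectional fit.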

| Structure (SMILES) | outcome |
| --- | --- |
| NC(=O)c1cccnc1 | inactive |
| COC(=O)c1cccc(C(=O)OC)c1 | inactive |
| CC(C)(O)CCc1ccccc1 | inactive |
| CC(CO)c1ccccc1 (configuration not stated) | inactive |
| CCCCCC1CCC(=O)O1 (configuration not stated) | inactive |
| C=C1CC/C=C(\C)CC[C@@H]2[C@@H]1CC2(C)C | inactive |
| CC/C=C\CCOC(C)OCC (configuration not stated) | inactive |
| C=C(C)C(N)=O | inactive |
| CCCCCCCCOC(=O)c1ccc(O)cc1 | inactive |
| CC(C)(C)c1ccc(S)cc1 | inactive |
| C1CCCNCC1 | inactive |
| CCCCCCC(C)O (configuration not stated) | inactive |
| CC1(C)CC(N)CC(C)(CN)C1 (configuration not stated) | inactive |
| CN1CCc2cccc3c2[C@H]1Cc1ccc(O)c(O)c1-3 | inactive |
| CCCCOCCOCCO | inactive |
| CCn1cc(C(=O)O)c(=O)c2ccc(C)nc21 | inactive |
| C=CC(=O)OCC(CO)(COC(=O)C=C)COC(=O)C=C | inactive |
| Nc1ccn([C@H]2CC[C@@H](CO)O2)c(=O)n1 | inactive |
| CC(=O)OCC=C(C)CCC=C(C)CCC=C(C)C | inactive |
| NC(N)=S | inactive |
| CC(=O)C1C(=O)C=C(C)OC1=O (configuration not stated) | inactive |
| CCCCCc1cccc(=O)o1 | inactive |
| CCO[Si](CCC#N)(OCC)OCC | inactive |
| CC(C)COC(=O)c1ccccc1O | inactive |
| O=C1CCC(=O)N1 | inactive |

Assay: ATG_EGR_CIS: Attagene CIS-FACTORIAL HepG2 Assay for human Early Growth Response 1 (EGR1) (AID 2282938)
Conditions: HepG2 Attagene CIS-FACTORIAL EGR reporter mRNA; actives raise or lower the signal
Summary of the method: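 Activity is taken as induction or loss of reporter mRNA versus DMSO, fitted bidirectionally. Transcripts from cis-regulated reporter units in transiently transfected HepG2 were measured after 24 h by RT-PCR with capillary electrophoresis.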

| Structure (SMILES) | outcome | AC50 |
| --- | --- | --- |
| C1=COCCC1 | inactive |  |
| NC(=O)c1cccnc1 | inactive |  |
| COC(=O)c1cccc(C(=O)OC)c1 | inactive |  |
| CC(C)(O)CCc1ccccc1 | inactive |  |
| NNC(=O)OCc1ccccc1 | inactive |  |
| CC(CO)c1ccccc1 (configuration not stated) | inactive |  |
| CCCCCC1CCC(=O)O1 (configuration not stated) | inactive |  |
| c1ccc2scnc2c1 | inactive |  |
| C=C1CC/C=C(\C)CC[C@@H]2[C@@H]1CC2(C)C | inactive |  |
| CC/C=C\CCOC(C)OCC (configuration not stated) | inactive |  |
| C=C(C)C(N)=O | inactive |  |
| CC1=CC[C@@H]2C[C@H]1C2(C)C | inactive |  |
| CCCCCCCCOC(=O)c1ccc(O)cc1 | inactive |  |
| CC(C)(C)c1ccc(S)cc1 | inactive |  |
| CCOC(=O)C(=O)OCC | inactive |  |
| C1CCCNCC1 | inactive |  |
| CCCCCCC(C)O (configuration not stated) | inactive |  |

| Structure (SMILES) | outcome | AC50 |
| --- | --- | --- |
| CC1(C)CC(N)CC(C)(CN)C1 (configuration not stated) | inactive |  |
| CN1CCc2cccc3c2[C@H]1Cc1ccc(O)c(O)c1-3 | inactive |  |
| CCCCOCCOCCO | inactive |  |
| CCn1cc(C(=O)O)c(=O)c2ccc(C)nc21 | inactive |  |
| C=CC(=O)OCC(CO)(COC(=O)C=C)COC(=O)C=C |  | 5.52 µM (active) |
| CC/C=C\CCOC(=O)C(C)C | inactive |  |
| Nc1ccn([C@H]2CC[C@@H](CO)O2)c(=O)n1 | inactive |  |
| CC(=O)OCC=C(C)CCC=C(C)CCC=C(C)C | inactive |  |
| NC(N)=S | inactive |  |
| CC(=O)C1C(=O)C=C(C)OC1=O (configuration not stated) | inactive |  |
| CC(C)CCOC(=O)CC(C)C | inactive |  |
| CC(C)=CC(=O)O | inactive |  |
| CCCCCc1cccc(=O)o1 | inactive |  |
| CCO[Si](CCC#N)(OCC)OCC | inactive |  |
| CC(C)COC(=O)c1ccccc1O | inactive |  |
| O=C(C=Cc1ccccc1)OCCCc1ccccc1 | inactive |  |
| O=C1CCC(=O)N1 | inactive |  |

Assay: ATG_M_19_CIS: Attagene CIS-FACTORIAL HepG2 Assay for M19 Transcription Factor (Internal Marker) (AID 2282939)
Conditions: HepG2 Attagene CIS-FACTORIAL M19 internal marker reporter; actives raise or lower the signal
Summary of the method: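 HepG2 cells transiently transfected with cis-regulated multiplexed reporter units, dosed 24 h. Reporter mRNA quantified by RT-PCR and capillary electrophoresis; internal background marker fitted bidirectionally versus DMSO.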

| Structure (SMILES) | outcome | AC50 |
| --- | --- | --- |
| C1=COCCC1 | inactive |  |
| NC(=O)c1cccnc1 | inactive |  |
| COC(=O)c1cccc(C(=O)OC)c1 | inactive |  |
| CC(C)(O)CCc1ccccc1 | inactive |  |
| NNC(=O)OCc1ccccc1 | inactive |  |
| CC(CO)c1ccccc1 (configuration not stated) | inactive |  |
| CCCCCC1CCC(=O)O1 (configuration not stated) | inactive |  |
| c1ccc2scnc2c1 | inactive |  |
| C=C1CC/C=C(\C)CC[C@@H]2[C@@H]1CC2(C)C | inactive |  |
| CC/C=C\CCOC(C)OCC (configuration not stated) | inactive |  |
| C=C(C)C(N)=O | inactive |  |
| CC1=CC[C@@H]2C[C@H]1C2(C)C | inactive |  |
| CCCCCCCCOC(=O)c1ccc(O)cc1 | inactive |  |
| CC(C)(C)c1ccc(S)cc1 | inactive |  |
| CCOC(=O)C(=O)OCC | inactive |  |
| C1CCCNCC1 | inactive |  |
| CCCCCCC(C)O (configuration not stated) | inactive |  |

| Structure (SMILES) | outcome | AC50 |
| --- | --- | --- |
| CC1(C)CC(N)CC(C)(CN)C1 (configuration not stated) | inactive |  |
| CN1CCc2cccc3c2[C@H]1Cc1ccc(O)c(O)c1-3 | inactive |  |
| CCCCOCCOCCO | inactive |  |
| CCn1cc(C(=O)O)c(=O)c2ccc(C)nc21 | inactive |  |
| C=CC(=O)OCC(CO)(COC(=O)C=C)COC(=O)C=C | inactive |  |
| CC/C=C\CCOC(=O)C(C)C | inactive |  |
| Nc1ccn([C@H]2CC[C@@H](CO)O2)c(=O)n1 | inactive |  |
| CC(=O)OCC=C(C)CCC=C(C)CCC=C(C)C |  | 183 µM (active) |
| NC(N)=S | inactive |  |
| CC(=O)C1C(=O)C=C(C)OC1=O (configuration not stated) | inactive |  |
| CC(C)CCOC(=O)CC(C)C | inactive |  |
| CC(C)=CC(=O)O | inactive |  |
| CCCCCc1cccc(=O)o1 | inactive |  |
| CCO[Si](CCC#N)(OCC)OCC | inactive |  |
| CC(C)COC(=O)c1ccccc1O | inactive |  |
| O=C(C=Cc1ccccc1)OCCCc1ccccc1 | inactive |  |
| O=C1CCC(=O)N1 | inactive |  |

Assay: ATG_ERE_CIS: Attagene CIS-FACTORIAL HepG2 Assay for Estrogen Response Element (ERE) (AID 2282940)
Conditions: HepG2 ERE cis-reporter, Attagene RNA transcript; actives raise or lower the signal
Summary of the method: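 HepG2 cells transiently transfected with multiplexed cis-element reporter units, measuring endogenous transcription factor activity; ERE reporter mRNA quantified after 24 h exposure by RT-PCR, fluorescent labelling, HpaI digestion and capillary electrophoresis. Bidirectional change versus DMSO.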

| Structure (SMILES) | outcome | AC50 |
| --- | --- | --- |
| C1=COCCC1 | inactive |  |
| NC(=O)c1cccnc1 | inactive |  |
| COC(=O)c1cccc(C(=O)OC)c1 | inactive |  |
| CC(C)(O)CCc1ccccc1 | inactive |  |
| NNC(=O)OCc1ccccc1 | inactive |  |
| CC(CO)c1ccccc1 (configuration not stated) | inactive |  |
| CCCCCC1CCC(=O)O1 (configuration not stated) | inactive |  |
| c1ccc2scnc2c1 | inactive |  |
| C=C1CC/C=C(\C)CC[C@@H]2[C@@H]1CC2(C)C |  | 33.8 µM (active) |
| CC/C=C\CCOC(C)OCC (configuration not stated) | inactive |  |
| C=C(C)C(N)=O | inactive |  |
| CC1=CC[C@@H]2C[C@H]1C2(C)C | inactive |  |
| CCCCCCCCOC(=O)c1ccc(O)cc1 |  | 5.12 µM (active) |
| CC(C)(C)c1ccc(S)cc1 | inactive |  |
| CCOC(=O)C(=O)OCC | inactive |  |
| C1CCCNCC1 | inactive |  |
| CCCCCCC(C)O (configuration not stated) | inactive |  |

| Structure (SMILES) | outcome | AC50 |
| --- | --- | --- |
| CC1(C)CC(N)CC(C)(CN)C1 (configuration not stated) | inactive |  |
| CN1CCc2cccc3c2[C@H]1Cc1ccc(O)c(O)c1-3 |  | 0.386 µM (active) |
| CCCCOCCOCCO | inactive |  |
| CCn1cc(C(=O)O)c(=O)c2ccc(C)nc21 | inactive |  |
| C=CC(=O)OCC(CO)(COC(=O)C=C)COC(=O)C=C | inactive |  |
| CC/C=C\CCOC(=O)C(C)C | inactive |  |
| Nc1ccn([C@H]2CC[C@@H](CO)O2)c(=O)n1 | inactive |  |
| CC(=O)OCC=C(C)CCC=C(C)CCC=C(C)C |  | 25.1 µM (active) |
| NC(N)=S | inactive |  |
| CC(=O)C1C(=O)C=C(C)OC1=O (configuration not stated) | inactive |  |
| CC(C)CCOC(=O)CC(C)C | inactive |  |
| CC(C)=CC(=O)O |  | 7.06 µM (active) |
| CCCCCc1cccc(=O)o1 | inactive |  |
| CCO[Si](CCC#N)(OCC)OCC | inactive |  |
| CC(C)COC(=O)c1ccccc1O | inactive |  |
| O=C(C=Cc1ccccc1)OCCCc1ccccc1 |  | 29.7 µM (active) |
| O=C1CCC(=O)N1 | inactive |  |
